Measured values from the supplement of paper PMC11219838.
Unmarked numbers belong to inactive results.

System: Ditylenchus dipsaci
Assay: proportion of mobile D. dipsaci (mixed stage) relative to DMSO control (fraction of DMSO control); higher = more viable, less nematicidal, active = 0.86 or less; extreme values may be limits of the assay
Conditions: 60 µM; 5 days; temperature: 20 °C
How it was run: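 Mobility values are relative to DMSO controls and are averages of two biological replicates. For each well of a 96-well plate, about 20 D. dipsaci worms, grown on pea plants in Gamborg B-5 agar and funnel-extracted into water, were dispensed in distilled water. Plates received pinned compound at 60 µM final with 0.6% v/v DMSO and were sealed and shaken at 200 rpm for 5 days at 20 °C before 2 µL 1 M NaOH was added and mobile worms were scored by microscope.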

| Structure (SMILES) | proportion of mobile D. dipsaci |
| --- | --- |
| Fc1ccccc1OCc1nc(-c2ccc(Cl)cc2)no1 | 1 |
| Cc1ccccc1-c1noc(-c2ccccc2OCC(N)=O)n1 | 1 |
| CCCOc1ccc(-c2ccc(-c3nc(-c4cccnc4)no3)cc2)cc1 | 1 |
| COc1ccccc1-c1noc(-c2ccccc2)n1 | 1 |
| Cc1ccc(OCc2nc(-c3ccc(F)cc3)no2)cc1C | 1 |
| COc1ccccc1-c1noc(-c2ccccc2F)n1 | 1 |
| Cc1cc(OCc2nc(-c3ccccc3)no2)ccc1Br | 1 |
| CCOc1cc(-c2nc(-c3ccc(C)nc3OC)no2)cc(OCC)c1OCC | 1 |
| Cc1ccc(-c2nc(-c3ccncc3)no2)c(Cl)c1 | 1 |
| O=C(CSc1nnc(-c2ccc(Cl)cc2Cl)o1)Nc1ccccn1 | 1 |
| Clc1cc(Br)ccc1OCc1nc(-c2ccncc2)no1 | 1 |
| CCOc1cc(-c2nc(-c3ccc(C)nc3OCC)no2)cc(OCC)c1OCC | 1 |
| Brc1ccc(-c2noc(-c3ccco3)n2)o1 | 1 |
| CC1CCN(C(=O)CSc2nnc(-c3cc4ccccc4o3)o2)CC1 | 1 |
| COc1cccc(-c2noc(CSc3ccccc3)n2)c1 | 1 |
| CCOc1ccccc1NC(=O)CSc1nnc(-c2ccco2)o1 | 1 |
| Cc1cc(C)c(C)c(OCc2nc(-c3ccccc3)no2)c1 | 1 |
| Clc1ccc(-c2nnc(SCc3ccccc3)o2)cc1 | 1 |
| COc1ccc(-c2nnc(SCc3ccccc3C)o2)cc1 | 1 |

| Structure (SMILES) | proportion of mobile D. dipsaci |
| --- | --- |
| O=C(CSc1nnc(-c2ccccc2Cl)o1)NCc1ccco1 | 1 |
| COc1ccc(-c2nnc(SCc3ccc(Cl)cc3Cl)o2)cc1 | 1 |
| Cn1cc(C(=O)CSc2nnc(-c3ccccc3)o2)c2ccccc21 | 1 |
| Brc1cccc(-c2noc(-c3ccc4c(c3)OCO4)n2)c1 | 1 |
| COc1cccc(-c2noc(COc3ccc(Br)cc3)n2)c1 | 1 |
| COc1ccc(Cl)cc1NC(=O)CSc1nnc(-c2ccc(Br)cc2)o1 | 1 |
| Cc1cccc(-c2noc(-c3cc(Cl)ccc3Cl)n2)c1 | 1 |
| COc1cccc(-c2noc(-c3c(F)cccc3F)n2)c1 | 1 |
| c1ccc(-c2noc(-c3cccs3)n2)cc1 [tioxazafen] | 1 |
| Cc1cc(C)cc(OCc2nc(-c3cc(C)nc4ccccc34)no2)c1 | 1 |
| COc1cccc(-c2nc(-c3ccccc3)no2)c1 | 1 |
| COc1nc(-c2ccc(Cl)cc2)ccc1-c1noc(C)n1 | 1 |
| c1coc(-c2nnc(-c3ccco3)o2)c1 | 1 |
| NC(=O)COc1ccccc1-c1nc(-c2ccccc2Cl)no1 | 1 |
| CCc1ccc(C(=O)Nc2ccccc2-c2nc(-c3ccncc3)no2)cc1 | 1 |
| CC(C)C(=O)Nc1ccccc1-c1nc(-c2ccccn2)no1 | 1 |
| COc1ccc(-c2nnc(SCC(=O)Nc3c(F)cc(F)cc3Br)o2)cc1 | 1 |
| CC(C)(C)c1ccc(-c2nnc(SCC(=O)c3ccc(F)cc3)o2)cc1 | 1 |
| COc1ccccc1-c1nnc(SCC(=O)Nc2ccc(Br)cn2)o1 | 1 |
